“And” between values parts separate entries of the source, which are not always exact repeats. Identical values can stand only once. Compounds without any hit were thinned out: in the full panel of roughly 83,000, 20% have a hit.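 Single-dose data. Exposure time 48 hours. Values below 10 considered active.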 The source made the active and inactive calls.
How the values were obtained:
Experiment in all cases: NCI-60 one-dose screen, 48 h (100 = growth as untreated, 0 = no growth, -100 = all killed)
Conditions in all cases: 10 µM unless noted
[1] = tested on: SK-MEL-2 melanoma
[2] = tested on: EKVX NSCLC
[3] = tested on: SN12C renal
[4] = tested on: UO-31 renal
[5] = tested on: TK-10 renal
[6] = tested on: ACHN renal
[7] = tested on: CAKI-1 renal
[8] = tested on: A498 renal
[9] = tested on: CCRF-CEM leukemia
[10] = tested on: MOLT-4 leukemia
[11] = tested on: SR leukemia
[12] = tested on: RPMI-8226 leukemia
[13] = tested on: OVCAR-8 ovarian
[14] = tested on: OVCAR-5 ovarian
[15] = tested on: OVCAR-4 ovarian
[16] = tested on: IGROV1 ovarian
[17] = tested on: OVCAR-3 ovarian
[18] = tested on: HS 578T breast
[19] = tested on: NCI/ADR-RES ovarian
[20] = tested on: SK-OV-3 ovarian

Structure (SMILES) | growth [1] | growth [2] | growth [3] | growth [4] | growth [5] | growth [6] | growth [7] | growth [8] | growth [9] | growth [10] | growth [11] | growth [12] | growth [13] | growth [14] | growth [15] | growth [16] | growth [17] | growth [18] | growth [19] | growth [20]
CC[N+](CC)(CC(=O)Nc1c(C)cccc1C)Cc1ccccc1 | 107% (inactive) and 119% (inactive) | 106% (inactive) and 100% (inactive) | 85.9% (inactive) and 100% (inactive) | 92.6% (inactive) and 71.6% (inactive) | 144% (inactive) and 90.9% (inactive) | 98.5% (inactive) and 101% (inactive) | 108% (inactive) and 91.9% (inactive) | 106% (inactive) and 107% (inactive) | 2.65% (active) | 99.8% (inactive) and 98.6% (inactive) | 92.4% (inactive) | 74% (inactive) and 113% (inactive) | 95.2% (inactive) and 105% (inactive) | 119% (inactive) and 99.1% (inactive) | 80.4% (inactive) and 105% (inactive) | 85.4% (inactive) and 94.5% (inactive) | 104% (inactive) and 109% (inactive) | 109% (inactive) | 90.3% (inactive) and 102% (inactive) | –
c1ccc(NCc2ccc3c(c2)OCO3)cc1 | 106% (inactive) and 105% (inactive) | 107% (inactive) | 105% (inactive) and 100% (inactive) | 78.7% (inactive) and 83% (inactive) | 102% (inactive) and 99.7% (inactive) | 109% (inactive) and 97.4% (inactive) | 96.8% (inactive) and 101% (inactive) | 101% (inactive) and 86.9% (inactive) | 101% (inactive) and 92.3% (inactive) | 95.7% (inactive) and 97.2% (inactive) | 92.5% (inactive) and 92.2% (inactive) | 99.6% (inactive) and 93.7% (inactive) | 98.1% (inactive) | – | 106% (inactive) and 108% (inactive) | 118% (inactive) and 102% (inactive) | 103% (inactive) and 105% (inactive) | 109% (inactive) and 104% (inactive) | 106% (inactive) and 105% (inactive) | –
COc1ccc(-c2ncnc3c2ncn3C/C=C/CCl)cc1 | 68.6% (inactive) and 59.2% (inactive) | 108% (inactive) and 106% (inactive) | 83.6% (inactive) and 79.6% (inactive) | 60.3% (inactive) and 85.8% (inactive) | 86.3% (inactive) and 95.3% (inactive) | 59.4% (inactive) and 79.3% (inactive) | 70.8% (inactive) and 90.8% (inactive) | 68.4% (inactive) and 85.6% (inactive) | 63.2% (inactive) and 56.7% (inactive) | 48.9% (inactive) | – | 52.1% (inactive) and 67.4% (inactive) | 67.2% (inactive) and 69.5% (inactive) | 114% (inactive) and 105% (inactive) | 53.3% (inactive) and 56.7% (inactive) | 93.8% (inactive) and 82.9% (inactive) | 77.6% (inactive) and 99% (inactive) | 131% (inactive) and 111% (inactive) | 76.9% (inactive) and 86.3% (inactive) | –
CC(C)Cc1ccc(C(C)C(=O)NCc2ccc(Cn3c(=O)sn(CCCI)c3=O)cc2)cc1 (stereo not drawn) | 104% (inactive) and -40.1% (active) | 90.6% (inactive) and -64.7% (active) | 90.4% (inactive) and -76.9% (active) | 70.3% (inactive) and -100% (active) | 99.8% (inactive) and -90.7% (active) | 72% (inactive) and -100% (active) | 92.1% (inactive) and -82.9% (active) | 79.4% (inactive) and -2.41% (active) | 37% (inactive) and 2.58% (active) | 49% (inactive) and -3.72% (active) | 56.4% (inactive) and 2.84% (active) | 96.5% (inactive) and -19.8% (active) | 96.3% (inactive) and -30.2% (active) | 103% (inactive) and -58.1% (active) | 84.9% (inactive) and -53.2% (active) | 88.2% (inactive) and -82.1% (active) | 92.7% (inactive) and -86% (active) | 92.1% (inactive) and -1.05% (active) | 106% (inactive) and -18.5% (active) | –
CCN(CC)C(=S)SSC(=S)N(CC)CC | 103% (inactive) | 89.1% (inactive) and 113% (inactive) | 78.9% (inactive) and 106% (inactive) | 63.3% (inactive) and 90.7% (inactive) | 96.9% (inactive) | 71.1% (inactive) and 101% (inactive) | 76.4% (inactive) and 87.5% (inactive) | 83.7% (inactive) and 111% (inactive) | 16.9% (inactive) and 102% (inactive) | 46% (inactive) and 93.2% (inactive) | 3.32% (active) and 89% (inactive) | 45.4% (inactive) and 110% (inactive) | 65.8% (inactive) and 89.4% (inactive) | 86% (inactive) and 100% (inactive) | 76.6% (inactive) and 94.6% (inactive) | 77.5% (inactive) and 113% (inactive) | 68.3% (inactive) and 108% (inactive) | 111% (inactive) | 84.1% (inactive) and 106% (inactive) | –
O=C(O)c1cc(C(=O)O)cc([N+](=O)[O-])c1 | 102% (inactive) | 106% (inactive) | 107% (inactive) | 91.3% (inactive) | 102% (inactive) | 105% (inactive) | 96.2% (inactive) | 103% (inactive) | 94.9% (inactive) | 98.4% (inactive) | 86.4% (inactive) | 108% (inactive) | 106% (inactive) | 105% (inactive) | 108% (inactive) | 108% (inactive) | 111% (inactive) | 112% (inactive) | 106% (inactive) | –
Cc1ccc(NCSc2ccc(Cl)cc2)cc1 | 108% (inactive) and 93.6% (inactive) | 92.7% (inactive) and 77.3% (inactive) | 46.2% (inactive) and 42.7% (inactive) | 27% (inactive) and 14.7% (inactive) | 90.8% (inactive) and 78.2% (inactive) | 88.4% (inactive) and 99.6% (inactive) | 59.5% (inactive) | 62.5% (inactive) and 66.3% (inactive) | 17.8% (inactive) | 25.1% (inactive) and 47.8% (inactive) | 62.5% (inactive) and 67.7% (inactive) | 20.8% (inactive) | 97.3% (inactive) and 93.2% (inactive) | 106% (inactive) | – | 103% (inactive) and 80.7% (inactive) | 71.6% (inactive) and 78.9% (inactive) | 93.7% (inactive) and 102% (inactive) | 88% (inactive) and 95.8% (inactive) | 96.2% (inactive) and 97% (inactive)
O[C@H](c1cc(C(F)(F)F)nc2c(C(F)(F)F)cccc12)[C@@H]1CCCCN1 | 73.6% (inactive) and 52.5% (inactive) | 65.5% (inactive) and 82.8% (inactive) | 65.9% (inactive) and 55.1% (inactive) | 50.5% (inactive) and 31.7% (inactive) | 56.9% (inactive) and 63.8% (inactive) | 40.1% (inactive) and 45.8% (inactive) | 72.7% (inactive) and 50.9% (inactive) | 67% (inactive) and 52% (inactive) | 76.5% (inactive) and 71.6% (inactive) | 32.7% (inactive) | 11.7% (inactive) | 70.1% (inactive) and 79.2% (inactive) | 80.3% (inactive) and 64.2% (inactive) | – | 69.7% (inactive) and 59.8% (inactive) | 47.8% (inactive) and 46.4% (inactive) | 68.1% (inactive) and 55% (inactive) | 66.3% (inactive) and 63% (inactive) | 65.7% (inactive) and 56.1% (inactive) | –
O=[N+]([O-])c1ccc(N/N=C\c2cc(Br)ccc2O)nc1 | 39.7% (inactive) | 81% (inactive) and 46.4% (inactive) | 22.3% (inactive) and 20.3% (inactive) | -6.22% (active) and -11.8% (active) | 22.1% (inactive) and 37.9% (inactive) | 4.98% (active) and 10.6% (inactive) | 0.337% (active) and 2.29% (active) | 69.5% (inactive) | 17.5% (inactive) and -4.06% (active) | 12% (inactive) and -9.48% (active) | 20.2% (inactive) and 3.08% (active) | 32.5% (inactive) and -9.9% (active) | 11.9% (inactive) and 3.96% (active) | – | 20.3% (inactive) and 7.71% (active) | 13.5% (inactive) and 8.02% (active) | 11.2% (inactive) and 24.5% (inactive) | 39.1% (inactive) and 61.4% (inactive) | 5.25% (active) and 6.08% (active) | 27.1% (inactive) and 27.7% (inactive)

From PubChem BioAssay (NCI)
